Screening results from PubChem.
The sample as a whole holds a higher share of hits than the screen did.
NPSR antag = antagonists of human neuropeptide S receptor cAMP signaling; CHO-NPSR cells, cAMP TR-FRET, antagonist mode; 220,000 tested, 1% active; Potency, µM (doses to about 38.3 µM), usual class: inhibitors; AID 1461; further: nearly all actives have a fitted effect of over 50% in size
Target sequence (Q6W5P4 whole entry, looked up): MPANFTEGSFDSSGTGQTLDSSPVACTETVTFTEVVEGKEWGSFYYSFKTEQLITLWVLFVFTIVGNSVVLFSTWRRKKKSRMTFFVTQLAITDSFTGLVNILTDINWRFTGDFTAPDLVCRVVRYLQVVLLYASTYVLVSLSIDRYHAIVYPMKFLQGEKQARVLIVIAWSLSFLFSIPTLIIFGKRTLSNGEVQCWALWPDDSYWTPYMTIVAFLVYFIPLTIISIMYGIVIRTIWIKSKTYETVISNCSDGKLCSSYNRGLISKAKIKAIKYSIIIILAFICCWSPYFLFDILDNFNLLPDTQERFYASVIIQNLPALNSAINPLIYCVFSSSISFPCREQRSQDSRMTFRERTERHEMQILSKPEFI
ERK EGF block = inhibitors of EGF-stimulated ERK signaling pathway | 130,000 tested, 0.41% active | AID 1454 | HEK293-V1b, EGF-stimulated phospho-ERK AlphaScreen | Potency, µM (doses to about 11.5 µM), usual class: inhibitors; further: nearly all actives have a fitted effect of over 55% in size
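Stably V1b-transfected HEK293 cells; 30 min compound, then EGF 25 nM final for 5 min at 37C; 10 min lysis; phospho-ERK by AlphaScreen after 5 hr beads at room temperature.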
A number is an active result; n = inactive; u = inconclusive; x = no result given; [ ] = dose if it differs, or a comment. The call rests on the fitted dose curve; in most records, active means well fitted curve in the direction sought with a large enough effect; inconclusive means small, poorly fitted or top-dose-only effect, or another doubt; inactive means no such curve, though single readings can be large; an effect the other way counts as inactive or inconclusive.

SMILES	NPSR antag	ERK EGF block
FC(F)(F)c1cnc(Sc2nnc(-c3cccs3)n2CC2CCCO2)c(Cl)c1 (configuration not stated)	n	x
CC1=NN(c2ccccc2)C(=O)/C1=C/C=C/c1ccc(N(C)C)cc1	n	7.08µM
O=C1C(Nc2ccccc2)=C/C(=N/S(=O)(=O)c2cccs2)c2ccccc21	n	14.1µM
COc1cc([C@@H]2c3cc4c(cc3[C@@H](O[C@@H]3O[C@H]5CO[C@@H](C)O[C@@H]5[C@@H](O)[C@H]3O)[C@@H]3COC(=O)[C@@H]23)OCO4)cc(OC)c1O	x	n
Cc1ccc2nc(SCC(=O)NCc3cccs3)c(C#N)cc2c1	10µM	x
O=C1C=C(Nc2ccccc2C(=O)O)c2ccccc2C1=O	n	n
O=C1C=C(Nc2ccccc2)C(=O)c2ccccc21	n	25µM
CCCCC/C=C\C/C=C\C/C=C\CCCCC(=O)NCCCC(=O)O	x	n
CC(C)c1nc(CN(C)C(=O)N[C@H](C(=O)N[C@@H](Cc2ccccc2)C[C@H](O)[C@H](Cc2ccccc2)NC(=O)OCc2cncs2)C(C)C)cs1	13µM	u
COCC(=O)C(C(=O)OC)[C@H](CCc1ccccc1)NC(=O)OC (some centres not stated)	x	n
O=C(c1ccco1)N1CCC2(CCN(Cc3ccncc3)CC2)CC1	x	n
C=C(C(C)=O)C(O)c1cccc(Br)c1 (configuration not stated)	x	n
Cc1ccc2c(c1)C(=O)[C@@]1(O)CCN(c3ccccc3)C1=N2	x	n
COc1ccc(-c2[nH]nc3c2C(c2ccc(OC(=O)N4CCOCC4)cc2)C(C#N)=C(N)O3)cc1 (configuration not stated)	12.6µM	n
CC(C)(C)NC(=O)C(c1ccc(O)cc1)N(C(=O)Cn1nnc(-c2ccc(F)cc2)n1)c1ccccc1F (configuration not stated)	13µM	n
COCCN(CCOC)c1nc(C)nc2c1nc(-c1ccccc1)n2CCN1CCCC1	x	n
CCCCNc1nc(C)nc2c1nc(-c1ccccc1)n2CCN1CCCCC1	x	n
CC1=NN(c2ccccc2)C(=O)/C1=C\c1cc(C)n(C)c1C	n	u
Cc1cc(O)cc(O)c1C(=O)OC1(C)C(=O)C=C2C=C(/C=C/CO)OC=C2C1=O (configuration not stated)	x	n
CC1=NN(c2ccccc2)C(=O)/C1=C/N(C)C	n[7.67 µM]	n
CC(=NCCc1c(C)[nH]c2ccc(C)cc12)C1=C(O)CC(c2ccccc2)CC1=O (configuration not stated)	n	n
CC(CCC(=O)O)C1CCC2C3CC[C@@H]4CCCC[C@@]4(C)C3CC[C@@]12C (some centres not stated)	x	n
COc1cc(C(=O)Nc2nc(-c3cc(C)ccc3C)c(C)s2)ccc1OCC(=O)Nc1ccc(F)cc1	u	n
CC12CC[C@@](C(=O)O)(C(=O)C1=O)C2(C)C	x	n
C/C=C(\C)[C@H](O)C[Si](C)(C)c1ccccc1	x	n
SMILES	NPSR antag	ERK EGF block
O=C(Nc1ccc(OCC(F)(F)C(F)F)c(C(F)(F)F)c1)c1ccccc1O	7.94µM	x
N#CCCn1c(=O)c(-c2cc(F)cc(F)c2)nc2cnc(OCc3ccccc3)nc21	x	n
COc1ccc2cc(C#N)c(SCC(=O)NNC(=O)Cc3ccccc3)nc2c1	n	x
Cc1ccccc1OCc1nc(-c2ccc(NC(=O)c3ccc4c(c3)OCO4)cc2)no1	10µM	x
N[C@H](C(=O)O)[C@@H]1[C@@H](C(=O)O)C1(F)F	x	n
C=CCn1c(C)cc(C(=O)CSc2nc3ccccc3[nH]2)c1C	n	x
C=CCOC(=O)N[C@@H](CC(C)C)/C(C(=O)OC)=C(\C)NCc1ccccc1	x	n
COc1ccc(-n2c(=O)c(-c3ccc(Cl)cc3)nc3cnc(N4CCOCC4)nc32)cc1	x	n
Cn1c(=O)c(CCc2ccccc2)nc2cnc(Oc3ccccc3)nc21	x	n
O=C(c1ccc(F)cc1)N1CCN(c2ccc([N+](=O)[O-])cc2-n2cccc2)CC1	10µM	n
COC(=O)[C@H](COC(C)(C)C)NC(=O)O[C@H]1C(=O)c2cc(OC)ccc2O[C@@H]1c1ccc(OC)c(Br)c1	x	n
CCCCCCN1C=C/C(=C\C=C(C#N)C#N)c2ccccc21	n	14µM
COC(=O)c1c(NC(=O)/C=C/C(=O)O)sc(C)c1-c1ccc(C)cc1	n	n
Cc1ccc(C(=O)O[C@H](C(=O)O)[C@@H](OC(=O)c2ccc(C)cc2)C(=O)O)cc1 (tested in a mixture with another compound)	n	n
Cc1ccc(-c2cc(-c3ccccc3)[nH]c(=S)c2C#N)cc1	n	x
CCCCCCCCCCCCC/C=C/[C@@H](O)C(CO)NC(C)=O (some centres not stated)	x	n
O=C(Nc1ccc(N2CCN(c3ncccc3C(F)(F)F)CC2)nc1)c1cccs1	u	14µM
CC(=NCCc1c(C)[nH]c2ccc(OC(F)(F)F)cc12)C1=C(O)CC(c2ccccc2)CC1=O (configuration not stated)	10µM	n
Brc1ccc(-c2nc3ccccc3s2)s1	13µM	x
CCSC1=NSC2=NC(=O)/C(=C\c3coc4ccccc4c3=O)C(=N)N12	n	31.6µM
COC(=O)C(C(=O)OC)[C@@H](NC(=O)OCc1ccccc1)c1ccccc1	x	n
CCOC(=O)CC1=NN(c2ccccc2)C(=O)/C1=C\c1ccc(N(C)C)cc1	n	25.1µM
O=C(O)c1ccc(Cn2c(SCc3cc(=O)n4cc(Br)ccc4n3)nc3ccsc3c2=O)cc1	10µM	n
Cc1nn(-c2ccc(F)cc2)c(Cl)c1/C=C1\C(=O)Nc2ccccc21	n	28.2µM
CCN(CC)c1ccc2c(Cl)c(Br)c(=O)oc2c1	3.16µM	x
SMILES	NPSR antag	ERK EGF block
COc1ccccc1N1CCN(C[C@@H](C(=O)NC(C)(C)C)c2ccccc2)CC1	x	n
C=CCc1cccc(CNc2nc3ccccc3n2CCC)c1O	10µM	x
CC(C)CC1=NN2C(=N)/C(=C\c3coc4ccccc4c3=O)C(=O)N=C2S1	n	n
O=C(/C=C/c1ccc(Br)cc1)c1ccc(NC2=NCCCS2)cc1	u	n
O=C(OCn1ncc(Br)c(Br)c1=O)c1ccccc1Cl	2.51µM	x
CCSc1nc(-c2ccccc2)c(C#N)c(=O)[nH]1	n	x
CCN1C=C(Cc2ccc(F)cc2)C2=C(C1)C(c1ccc(F)cc1)C(C#N)=C(N)O2 (configuration not stated)	10µM	x
COc1ccc(-c2[nH]nc3c2C(c2ccccc2OC(=O)N2CCOCC2)C(C#N)=C(N)O3)cc1 (configuration not stated)	n	x
CC(C)c1ccc(S(=O)(=O)/N=C2/C=C(Sc3ncn[nH]3)C(=O)c3ccccc32)cc1	10µM	n
COc1ccc(N=c2oc3cc(O)ccc3cc2C(=O)Nc2ccccn2)cc1OC	n	28.2µM
CC(C)c1c(O)ccc2c1CCC1[C@@](C)(CO)CCC[C@@]21C (some centres not stated)	x	n
C=CCOC(=O)N[C@H](c1cccc(C(F)(F)F)c1)C(C(C)=O)C(C)=O	x	n
O=C1CCCC=C1[C@@H](O)CCOC(c1ccccc1)(c1ccccc1)c1ccccc1	x	n
N#CCCn1cnc2c1NC=NC2Cl (configuration not stated)	x	n
O=C(O)CCCCn1c(SCc2cc(=O)n3cc(Cl)ccc3n2)nc2ccsc2c1=O	n	n
C=CCOC(=O)N[C@H](C[N+](=O)[O-])c1ccccc1	x	n
Cc1ccccc1OCc1nc(-c2ccc(NC(=O)c3ccco3)cc2)no1	n	n
Cc1ccc2cc(C#N)c(SCC(=O)NNC(=O)Cc3ccccc3)nc2c1	7.94µM	n
O=C(O)C1CCC(Cn2c(SCc3cc(=O)n4cc(Br)ccc4n3)nc3ccsc3c2=O)CC1 (configuration not stated)	7.9µM	n
CC(C)(C)[C@]1(O)CCN2CC3c4ccccc4CCc4cccc(c43)[C@@H]2C1 (some centres not stated)	u	n
N#Cc1c(Sc2ncc(C(F)(F)F)cc2Cl)nsc1C/C=N\OCc1c(F)cccc1Cl	10µM	x
Cc1cc(C2=NNC(=NC3CC3)SC2)c(C)n1-c1c(C)n(C)n(-c2ccccc2)c1=O	n	n
O=CN/C=C/c1cc(F)cc(F)c1F	x	n
CC(=O)/C(=C/c1ccccc1)C(=O)Nc1ccccc1C	n	n
